Records with an inconclusive call do not appear. A call without a number means that no potency is given here. The source made the active and inactive calls. Calls come from the whole dose curve; as a rule, active = well fitted inhibition curve with a large enough effect; inconclusive = small, poorly fitted or top-dose-only effect; inactive = flat fitted curve, though single readings scatter. Peptide text beside a SMILES is read from it.
test system: CP265; test: qHTS profiling for inhibitors of Plasmodium falciparum proliferation (AID 504749); note: nearly all actives have a fitted effect of over 60% in size; conditions: P. falciparum in erythrocytes, SYBR Green DNA, 72 h; series mostly up to 12.8 µM
How it was run: (§1)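 SYBR Green fluorescence of parasite DNA, read after lysis and overnight dark incubation, measured growth over 72 h in erythrocyte culture at 0.3% parasitemia and 2.5% hematocrit. Data normalised to DMSO and 0.29 uM artemisinin, with plate-drift correction.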
Potency is the fitted concentration of half-maximal effect.

| SMILES | Potency |
| --- | --- |
| C[C@]12C=CC(=O)C=C1CCC1C2C(O)C[C@]2(C)C1CC[C@]2(O)C(=O)CO (some centres not stated) | inactive |
| CC1(C)S[C@H]2C(NC(=O)[C@@H](N)c3ccc(O)cc3)C(=O)N2[C@@H]1C(=O)O (some centres not stated) | inactive |
| CC(C)=CCC[C@](C)(O)C1CC=C(C)CC1 (some centres not stated) | inactive |
| C[C@]1(c2ccccc2)OC(C(=O)O)=CC1=O | inactive |
| CC(=O)N[C@H](CC(C)C)C(=O)O | inactive |
| COc1ccc2cc(C(C)CO)ccc2c1 (configuration not stated) | inactive |
| COC1C=CO[C@@]2(C)Oc3c(C)c(O)c4c(O)c(c(C=NN5CCN(C)CC5)c(O)c4c3C2=O)NC(=O)/C(C)=C\C=CC(C)C(O)[C@@H](C)C(O)C(C)[C@H](OC(C)=O)C1C (some centres not stated) | 5.01 µM (active) |
| CC1CCC(C(C)C)C(=O)C1 (configuration not stated) | inactive |
| CNC1CC(N)[C@H](O)[C@@H](O[C@@H]2OC(CO)C3OC4(OC(C(N)CO)C(O)C(O)C4O)O[C@@H]3[C@H]2O)C1O (some centres not stated) | inactive |
| CCCC(=O)O[C@]1(C(=O)CO)CCC2[C@@H]3CCC4=CC(=O)CC[C@]4(C)C3C(O)C[C@]21C (some centres not stated) | inactive |
| CC(=O)[C@]1(O)CCC2C3C=C(Cl)C4=CC(=O)C5CC5[C@@]4(C)C3CC[C@]21C (some centres not stated) | inactive |
| CC(=O)N[C@@H]1C(O)OC(CO)C(O)C1O (some centres not stated) | inactive |
| C/C1=C2N=C(/C=C3N=C(/C(C)=C4\[N-]C(C)(C5N=C1C(C)(CCC(=O)NCC(C)OP(=O)([O-])O[C@H]1C(O)C(n6cnc7cc(C)c(C)cc76)O[C@@H]1CO)C5CC(N)=O)C(C)(CC(N)=O)C4CCC(N)=O)C(C)(CC(N)=O)C\3CCC(N)=O)C(C)(C)C/2CCC(N)=O.[CH2-]C1OC(n2cnc3c(N)ncnc32)C(O)C1O.[Co] (some centres not stated) | inactive |
| O=C1OC(CO)C(O)C(O)C1O (configuration not stated) | inactive |
| CNC1C(OC2C(O[C@@H]3C(O)C(O)[C@@H](N=C(N)N)C(O)C3N=C(N)N)OC(C)[C@@]2(O)CO)OC(CO)C(O)C1O (some centres not stated) | inactive |
| COc1cc(C2c3cc4c(cc3C(O[C@@H]3OC5COC(c6cccs6)OC5C(O)C3O)C3COC(=O)C23)OCO4)cc(OC)c1O (some centres not stated) | 2.82 µM (active) |
| Nc1nc2ncc(CNc3ccc(C(=O)NC(CCC(=O)O)C(=O)O)cc3)nc2c(=O)[nH]1 (configuration not stated) | inactive |

test system: CP266; test: as above; conditions: P. falciparum in erythrocytes, SYBR Green DNA, 72 h; series mostly up to 12.8 µM
How it was run: as §1

| SMILES | Potency |
| --- | --- |
| CN(C)CCCOC1C(C(O)CO)OC2OC(C)(C)O[C@@H]21 (some centres not stated) | inactive |
| CCC(C)C(=O)OC1CCC=C2C=CC(C)C(CCC3CC(O)CC(=O)O3)[C@@H]21 (some centres not stated) | inactive |
| CC(=O)OC1CCC2C3CCc4cc(O)ccc4C3CCC12C (configuration not stated) | inactive |
| CC[C@@]12CCCN3CCc4c(n(c5ccccc45)[C@](O)(C(=O)OC)C1)C32 (some centres not stated) | inactive |
| NC(C(=O)O)[C@@H]1CC(Cl)=NO1 (some centres not stated) | 3.79 µM (active) |
| CN1CC(=O)N=C1N | inactive |
| OCC1OC([S-])[C@H](O)C(O)C1O.[Au+] (some centres not stated) | inactive |
| CCC(CCC(C)C1CCC2C3CC=C4CC(O)CC[C@@]4(C)C3CC[C@@]12C)C(C)C (some centres not stated) | inactive |
| C[C@]12CCC(=O)C=C1CCC1C2C(=O)C[C@]2(C)C1CC[C@]2(O)C(=O)CO (some centres not stated) | inactive |
| OCC1O[C@H](OC2C(CO)O[C@@](O)(CO)C2O)C(O)C(O)C1O (some centres not stated) | inactive |
| CC1(C)OC2CO[C@]3(COS(N)(=O)=O)OC(C)(C)OC3C2O1 (some centres not stated) | inactive |
| CC1(C)OC2CC(=O)OC[C@@]23C1CC(=O)[C@]1(C)C3CC[C@@]2(C)C(c3ccoc3)OC(=O)C3O[C@@]321 (some centres not stated) | inactive |
| CCOC(=O)C1=CC(OC(CC)CC)C(NC(C)=O)C(N)C1 (configuration not stated) | inactive |
| COC(=O)C(Cc1ccccc1)NC(=O)C(N)CC(=O)O (stereo not drawn) (H-Asp-Phe-OMe; configuration not given here) | inactive |
| C[C@]12C=CC(=O)C=C1CCC1C2C(O)C[C@]2(C)C1CC[C@]2(O)C(=O)CO (some centres not stated) | inactive |
| CC1(C)S[C@H]2C(NC(=O)[C@@H](N)c3ccc(O)cc3)C(=O)N2[C@@H]1C(=O)O (some centres not stated) | inactive |
| C[C@]1(c2ccccc2)OC(C(=O)O)=CC1=O | inactive |
| CC(=O)N[C@H](CC(C)C)C(=O)O | inactive |
| COc1ccc2cc(C(C)CO)ccc2c1 (configuration not stated) | inactive |
| COC1C=CO[C@@]2(C)Oc3c(C)c(O)c4c(O)c(c(C=NN5CCN(C)CC5)c(O)c4c3C2=O)NC(=O)/C(C)=C\C=CC(C)C(O)[C@@H](C)C(O)C(C)[C@H](OC(C)=O)C1C (some centres not stated) | 6.75 µM (active) |
| CC1CCC(C(C)C)C(=O)C1 (configuration not stated) | inactive |
| CNC1CC(N)[C@H](O)[C@@H](O[C@@H]2OC(CO)C3OC4(OC(C(N)CO)C(O)C(O)C4O)O[C@@H]3[C@H]2O)C1O (some centres not stated) | inactive |
| CCCC(=O)O[C@]1(C(=O)CO)CCC2[C@@H]3CCC4=CC(=O)CC[C@]4(C)C3C(O)C[C@]21C (some centres not stated) | inactive |
| CC(=O)[C@]1(O)CCC2C3C=C(Cl)C4=CC(=O)C5CC5[C@@]4(C)C3CC[C@]21C (some centres not stated) | inactive |
| CC(=O)N[C@@H]1C(O)OC(CO)C(O)C1O (some centres not stated) | inactive |
| C/C1=C2N=C(/C=C3N=C(/C(C)=C4\[N-]C(C)(C5N=C1C(C)(CCC(=O)NCC(C)OP(=O)([O-])O[C@H]1C(O)C(n6cnc7cc(C)c(C)cc76)O[C@@H]1CO)C5CC(N)=O)C(C)(CC(N)=O)C4CCC(N)=O)C(C)(CC(N)=O)C\3CCC(N)=O)C(C)(C)C/2CCC(N)=O.[CH2-]C1OC(n2cnc3c(N)ncnc32)C(O)C1O.[Co] (some centres not stated) | inactive |
| O=C1OC(CO)C(O)C(O)C1O (configuration not stated) | inactive |
| CNC1C(OC2C(O[C@@H]3C(O)C(O)[C@@H](N=C(N)N)C(O)C3N=C(N)N)OC(C)[C@@]2(O)CO)OC(CO)C(O)C1O (some centres not stated) | inactive |
| COc1cc(C2c3cc4c(cc3C(O[C@@H]3OC5COC(c6cccs6)OC5C(O)C3O)C3COC(=O)C23)OCO4)cc(OC)c1O (some centres not stated) | 4.78 µM (active) |
| Nc1nc2ncc(CNc3ccc(C(=O)NC(CCC(=O)O)C(=O)O)cc3)nc2c(=O)[nH]1 (configuration not stated) | inactive |

— PubChem BioAssay (NCATS)
